High-throughput results deposited in PubChem BioAssay by Columbia University Molecular Screening Center.
VCAM1 TNFa pot: enhances TNF alpha induced VCAM1 expression in HUVEC | HUVEC TNFa-stimulated VCAM-1 immunofluorescence, high-content imaging; scaled per plate to unstimulated/TNFa-only wells | AID 808 | actives 0.19% (n = 93,000) | activation, % at 2 µM;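 active means activation above the screen mean plus 3 SD, with well images confirming the hit on visual review, cut at about 28% in these data, passing the limit was not always enough; inconclusive means activation above that limit but images do not confirm it; inactive means activation not above that limit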;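 further: signal is the number of cytoplasmic VCAM-1 stained grains per positive cell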
VCAM1 pot conf: potentiators of TNFa-induced VCAM1 expression, confirmation, imaging, HUVEC, triplicate retest. HUVEC TNFa-stimulated VCAM-1 immunofluorescence imaging. 230 tested, under 10 active. shares compounds with VCAM1 TNFa pot. activation, % at 2 µM. AID 1034;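 active means activation above 30% in triplicate retests at 2 µM, then confirmed by visual review of the well images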;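 further: scaled per plate between unstimulated and TNFa-stimulated DMSO control wells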
An asterisk follows results filed as active; u = inconclusive. The entries come from a sample that favours hits as a whole.

SMILES	VCAM1 TNFa pot	others
COc1cccc(C2CC(=O)NC3=C2C(=O)CCC3)c1 (stereo not given)	7
Cc1ccccc1CSCCNC(=O)CCSc1ccccc1	9
CCOC(=O)c1ccc(NC(=O)Cn2nnc(-c3ccccc3)n2)cc1	-88
Cc1ccc(NC(=O)COC(=O)c2ccn(C)n2)cc1	u	VCAM1 pot conf=-18
Cc1ccnc(NC(=O)c2ccc(COc3ccc(Cl)cc3)o2)c1	3
Cc1ccc(NC(=O)CN(C)CC(=O)Nc2c(C)cccc2C)c(Br)c1	-6
CC1CCCC(N2CCN(C(=O)c3cccc(F)c3)CC2)C1 (stereo not given)	10
COc1ccccc1CC(=O)N1CCCc2ccccc21	-19
CCCCc1c(C)nn(-c2nnc3c4ccccc4n(C)c3n2)c1C	1
O=C(Nc1ccc2nsnc2c1)NC1CCCCC1	57*	VCAM1 pot conf=-6
COC(=O)c1sccc1NC(=O)c1ccc(Br)s1	-53
O=C(NCC1COc2ccccc2O1)c1cc2ccccc2o1 (stereo not given)	-16
Cc1ccc(S(=O)(=O)NCC(c2ccccc2)N2CCN(CCC#N)CC2)cc1 (stereo not given)	-2
CCOC(=O)c1cnn(-c2cc(C)c3ccccc3n2)c1N	-2
COc1ccc(NS(=O)(=O)c2cc(C)ccc2NC(=O)c2cc(C)oc2C)cc1	-44
Cc1nc(-c2ccccc2)cc(N2CCCC2)n1	61*	VCAM1 pot conf=-8
O=C(O)C1CCN(S(=O)(=O)/C=C/c2ccccc2)CC1	-8
Cc1ccc(-n2c(N)c(C(=O)NCc3cccnc3)sc2=S)cc1	-6
COC(=O)c1ccc(C(=O)OC)c(NC(=O)CSCc2ccc(Br)cc2)c1	-8
COc1ccc(NC(=O)/C(Cl)=C(/Cl)S(=O)(=O)Cc2ccc(C)cc2)cn1	-51
CCOC(=O)c1c(NC(=O)OC)sc(C(=O)N(CC)CC)c1C	0
O=C1Nc2ccc(F)cc2C12SCCS2	-2
O=C(CN1C(=O)c2ccccc2C1=O)NCC1COc2ccccc2O1 (stereo not given)	-17
CC(=O)NC(Cc1ccccc1)C(=O)N1CCN(C(=O)c2cccs2)CC1 (stereo not given)	-7
Clc1ccc(COc2ccccn2)cc1Cl	-8
SMILES	VCAM1 TNFa pot	others
CCCc1nnc(SCC(=O)O)n1/N=C/c1ccc2c(c1)OCO2	-48
O=C(COc1ccc2ccccc2c1Br)Nn1cnnc1	-22
CN(C(=O)c1ccc(Cl)cc1)C1=CCCCC1CCC#N (stereo not given)	2
CCCn1nnc(NC(=O)COc2ccc(C3CCCCC3)cc2)n1	68*	VCAM1 pot conf=-14
CC(C)=C1C2CCC1C1C(=O)N(NC(=O)COc3ccc(Cl)c(C)c3)C(=O)C21 (stereo not given)	0
COc1ccccc1C(=O)NC(C)C(c1cccs1)N1CCN(C)CC1 (stereo not given)	21
CSCCC(NC(=O)c1ccco1)C(=O)O (stereo not given)	-14
COc1ccccc1CN(Cc1ccco1)S(=O)(=O)c1ccc(-n2cnnn2)c(OC)c1	43*	VCAM1 pot conf=-19
Cc1cc(C)n(-c2nc(-c3cccc(Cl)c3)cs2)n1	-90
Cn1c(NCc2c[nH]c3ccccc23)nc2ccccc21	-58
c1cc2c(cc1Oc1nc(N3CCOCC3)nc(N3CCOCC3)n1)OCO2	-6
CCOC(=O)C1CCCN(c2ncnc3c2cnn3-c2ccc(Cl)cc2)C1 (stereo not given)	40*	VCAM1 pot conf=-12
O=C(Nc1ccc2oc(-c3ccccc3)nc2c1)c1ccc2c(c1)OCCO2	30*	VCAM1 pot conf=-10
CCN1CCN(C(c2cc(OC)c(OC)c(OC)c2)c2nnnn2C(C)C)CC1 (stereo not given)	-3
COc1cc(C2CC(=O)C=C(O)C2)cc(OC)c1OC (stereo not given)	16
CCOC(=O)COc1ccc2c(c1)C(=O)CC1(CCCCC1)O2	3
COc1ccc(OC)c(NS(=O)(=O)c2ccc3c(c2)n(C)c(=O)n3C)c1	-19
CNc1nc(Oc2ccc(=O)n(C)n2)nc(N2CCOCC2)n1	9
Oc1ccc(-n2cnnn2)cc1	-5
CCOC(=O)CC(=O)CSc1ccc2nnc(-c3ccc(F)cc3)n2n1	-1
COc1ccccc1-c1nnc(SC2CCc3ccccc3NC2=O)s1 (stereo not given)	13
CN1CCN(S(=O)(=O)c2ccc(Br)c3nsnc23)CC1	-10
FC(F)(F)c1cc(-c2ccc3c(c2)OCO3)nc(NCc2ccco2)n1	-78
CCCN1C2=C(C(=O)CCC2)C(c2ccc(F)cc2)C2=C1c1ccccc1C2=O (stereo not given)	19
CC(=O)c1ccc(C(C)(C)c2ccc(C(C)=O)s2)s1	13
SMILES	VCAM1 TNFa pot	others
Cc1cc(C(F)(F)F)nc(NCc2cccnc2)n1	u	VCAM1 pot conf=-17
O=C(Nc1ccccc1)N1CCCc2ccccc21	10
CCCn1c(SCC(=O)Nc2sc(C)c(C)c2C(=O)OCC)nc2c1c(=O)n(C)c(=O)n2C	31*	VCAM1 pot conf=-12
COc1ccc(NC(=O)CCC(=O)Nc2nnc(C(F)(F)F)s2)c(OC)c1	-16
CC1CCCCN1C(=O)Cn1cc(C(=O)c2ccco2)c2ccccc21 (stereo not given)	-16
O=S(=O)(NCc1ccco1)c1ccc(S(=O)(=O)N2CCCCC2)cc1	-4
C/C(Sc1nnc(Cc2ccccc2)o1)=C(/O)c1ccccc1	6
NC(=O)C1CCN(C(=O)CSc2ccccn2)CC1	41*	VCAM1 pot conf=-6
COc1cccc2[nH]c3c(N4CC(C)CC(C)C4)ncnc3c12 (stereo not given)	3
CC(C)(C)C(=O)COC(=O)CNC(=O)c1ccc(Oc2ccccc2)cc1	-1
Cc1ccnc(SCCn2c(N3CCCCC3)nc3c2c(=O)n(C)c(=O)n3C)n1	-3
O=C1CC(c2ccccc2)Cc2nc3ncnn3cc21 (stereo not given)	-60
Cn1c(CCNC(=O)c2ccco2)nc2cc(NC(=O)NC3CCCCC3)ccc21	4
CCCCN(C)C(=O)C1CCC(=O)N(c2cc(OC)c(OC)c(OC)c2)C1c1ccc(OC)cc1 (stereo not given)	-1
CCOC(=O)Cn1nc(/C=C/c2ccc(C(C)C)cc2)ccc1=O	5
COc1ccc(C(C#N)(CCC#N)CCC#N)cc1OC	37*	VCAM1 pot conf=-19
CC1CC(NC(=O)Cc2ccc(Br)cc2)CC(C)(C)C1 (stereo not given)	10
CCOC(=O)CSc1nc(-c2ccccc2)nc2c1oc1ccccc12	-4
Cc1nonc1NCn1nnc2ccccc21	0
CCOC(=O)C(O)(CC(=O)c1ccc(OC)cc1)C(F)(F)F (stereo not given)	5
O=c1[nH]c(NCc2ccco2)nnc1Cc1ccccc1Cl	-8
COc1cccc(S(=O)(=O)N2CCN(c3ccccc3F)CC2)c1	-14
CCOC(=O)Cc1csc(NC(=O)COc2ccccc2OCC)n1	4
CC1CCN(c2ccccc2NC(=S)NC(=O)c2ccco2)CC1	-6
COc1ccc2c(C(=O)CN(C)C3CCCCC3)c[nH]c2c1	-7
COCc1nc2ccccc2n1CCCOc1ccccc1	u	VCAM1 pot conf=-16
CCOC(=O)c1ccc(NC(=O)CSc2nnc(C3CCCCC3)n2C)cc1	11
COc1ccc(-c2c3c(nc4sc5c(Cl)nc(C)nc5c24)CCC3)cc1	2
COc1ccc(-c2c[n+]3c4n2CCCCC4=C(c2ccccc2)C3)cc1	0
O=[N+]([O-])c1ccc(NCCNc2ccc(Cl)nn2)cc1	2
